Compound activity deposited in PubChem by National Center for Advancing Translational Sciences (NCATS).
BAZ2B inh: qHTS Assay for Inhibitors of BAZ2B; 4.4% of 360,000 active; Bromodomain adjacent to zinc finger domain protein 2B (Homo sapiens), Q9UIF8; Potency, µM (series often up to 114 µM), inactives show at the top dose activity change, negative = inhibition, most hits filed as inhibitors; AlphaScreen BAZ2B-H3K14Ac peptide displacement; also: % is scaled to controls: 0 for no effect and ±100 for the full control effect; nearly all actives have a fitted effect of over 60% in size
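Complex of BAZ2B and biotin-H3K14Ac (50 nM apiece) forms over 30 min at RT, then faces library compounds up to 110 uM for another 30 min; AlphaScreen beads added, 20 min dark incubation, luminescence read.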
HP1b binding inh: HTS for Inhibitors of HP1-beta Chromodomain Interactions with Methylated Histone Tails; Chromobox protein homolog 1 (Homo sapiens), P83916; AlphaScreen HP1-beta / biotin-H3K9me3 peptide binding; Potency, µM (top dose mostly 114 µM), for the others: at the highest dose activity change, negative = inhibition, usual class: inhibitors; 0.56% of 390,000 active; AID 540317, 2011; also: nearly all actives have a fitted effect of over 70% in size
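Compound inhibition of the preformed complex between 50 nM HP1-beta and 50 nM biotinylated H3K9me3 peptide was read by AlphaScreen. Buffer was PBS pH 7.4 with 0.01% Tween-20. Incubations ran 30 min at room temperature, with 10 ug/mL donor/acceptor beads.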
G9a block: qHTS Assay for Inhibitors of Histone Lysine Methyltransferase G9a | 8.8% of 350,000 active | Potency, µM (titrated, usually from 102 µM), without a hit: at the top dose activity, negative = inhibition, actives largely listed as inhibitors | G9a H3K9 monomethylation, AlphaScreen, 2 h | Histone-lysine N-methyltransferase EHMT2 (Homo sapiens), Q96KQ7 | AID 504332, 2011; also: % is scaled to controls: 0 for no effect and ±100 for the full control effect; nearly all actives have a fitted effect of over 75% in size
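Step 1: enzyme (final 20 nM) with compound, 15 min RT. Step 2: substrate peptide 500 nM and SAM 20 uM, 2 h RT. Step 3: anti-H3K9me1 antibody and AlphaScreen beads, 10 min, then plate read.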
L3MBTL1 block: qHTS Assay for the Inhibitors of L3MBTL1; Lethal(3)malignant brain tumor-like protein 1 (Homo sapiens), Q9Y468; AlphaScreen L3MBTL1–H3K9me1 peptide binding; Potency, µM (top dose mostly 57.1 µM), inactives show top-dose activity, negative = inhibition, hits mostly inhibitors; 0.66% of 230,000 active; also: % is scaled to controls: 0 for no effect and ±100 for the full control effect; nearly all actives have a fitted effect of over 60% in size
Target sequence (Q9Y468 whole entry, looked up): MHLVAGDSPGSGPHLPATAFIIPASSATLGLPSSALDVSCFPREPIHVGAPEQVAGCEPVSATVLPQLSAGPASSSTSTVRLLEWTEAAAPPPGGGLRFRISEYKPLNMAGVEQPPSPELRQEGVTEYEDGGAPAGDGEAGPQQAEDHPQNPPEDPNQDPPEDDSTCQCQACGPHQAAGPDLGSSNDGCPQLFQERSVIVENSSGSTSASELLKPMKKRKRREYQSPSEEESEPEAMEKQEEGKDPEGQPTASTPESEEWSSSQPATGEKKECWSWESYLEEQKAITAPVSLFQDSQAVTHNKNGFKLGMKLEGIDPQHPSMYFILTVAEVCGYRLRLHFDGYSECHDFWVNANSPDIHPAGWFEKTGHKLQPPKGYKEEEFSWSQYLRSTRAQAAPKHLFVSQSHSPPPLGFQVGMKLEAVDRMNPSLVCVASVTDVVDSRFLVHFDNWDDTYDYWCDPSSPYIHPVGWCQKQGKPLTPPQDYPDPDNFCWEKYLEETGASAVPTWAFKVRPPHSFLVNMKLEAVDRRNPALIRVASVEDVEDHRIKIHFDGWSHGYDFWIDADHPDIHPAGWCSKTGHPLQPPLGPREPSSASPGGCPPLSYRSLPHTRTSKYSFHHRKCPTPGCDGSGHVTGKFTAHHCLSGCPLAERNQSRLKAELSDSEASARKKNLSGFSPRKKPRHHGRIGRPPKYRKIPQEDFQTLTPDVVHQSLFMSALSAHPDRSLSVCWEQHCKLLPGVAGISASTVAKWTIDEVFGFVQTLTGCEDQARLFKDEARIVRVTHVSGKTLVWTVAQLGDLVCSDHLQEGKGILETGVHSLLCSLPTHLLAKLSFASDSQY
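Read-out is AlphaScreen signal from streptavidin donor and nickel chelate acceptor beads (10 ug/mL final each) bridging L3MBTL1 (50 nM) and biotinylated K9-monomethylated H3(1-15) peptide (75 nM), after 30 min compound exposure at room temperature.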
JMJD2A Tudor inh: qHTS Assay for Inhibitors of JMJD2A-Tudor Domain | Lysine-specific demethylase 4A (Homo sapiens), O75164 | AlphaScreen JMJD2A-Tudor / H3K4me3 peptide binding | Potency, µM (titrated, usually from 114 µM), without a hit: at the top dose activity change, negative = inhibition, most hits filed as inhibitors | 4.4% of 390,000 active; also: % is scaled to controls: 0 for no effect and ±100 for the full control effect; nearly all actives have a fitted effect of over 50% in size
Numbers without * were called inactive; ? = inconclusive; / = no result shown; ! = repeats disagree; [ ] = another dose, or the depositor's remark. Only some compounds are listed: those with a hit (about 11% of all), similar ones and a draw of the others. Calls follow the shape of the dose curve; as a rule, active = well fitted inhibition curve with a large enough effect; inconclusive = small, poorly fitted or top-dose-only effect; inactive = no such curve, though single readings can be large or run the other way. Potency is read from the fitted curve at half-maximal effect.

SMILES | BAZ2B inh | HP1b binding inh | G9a block | L3MBTL1 block | JMJD2A Tudor inh
CN(C(=O)Oc1cccc2cccnc12)c1ccccc1 | 40% | 27% | ? | 52% | -13%
CCCC1COC(Cn2cncn2)(c2ccc(Cl)cc2Cl)O1 (stereo not given) | -37% | 48% | -7% | 1% | -18%[57.1 µM]
Cn1c(O)c(C(=O)c2ccccc2F)c(=O)n(C)c1=O | -30% | 28% | 11µM* | / | -17%
C=CCN1C(=O)/C(=C/c2cc(C)n(-c3cccnc3)c2C)C(=O)NC1=S | -39% | 4% | ? | -20% | -12%
COc1ccc(-c2n(-c3ccccn3)c3ccccc3[n+]2-c2ccccn2)cc1 | 4% | 30% | 3.2µM* | / | 3%
CC1(C)c2[nH]c3ccccc3c2C[C@H]2C(=O)N(Cc3ccccc3F)C(=O)N21 | / | -14% | / | / | ?
Cc1c(Cl)cccc1NC(=O)CN1C(=O)C(C)N=C(c2ccccc2)c2ccccc21 (stereo not given) | / | 31% | 2%[59 µM] | / | -8%
NC1=N[C@H](O)[C@H]2C3O[C@]4(O)O[C@H](C(O)[C@@]2(N1)[C@@H]4O)C3(O)CO (stereo not given in full) | / | / | 2%[59 µM] | / | /
CC(C)CN1CCC2(CC1)CCN(C(=O)Oc1ccccc1)CC2 | / | / | -7%[12.7 µM] | / | /
O=C(Nc1ccon1)c1cccn(Cc2cccc([N+](=O)[O-])c2)c1=O | -1% | 52% | -5%[59 µM] | / | -23%
O=C1C(Cc2cnc[nH]2)NC(=S)N1c1ccccc1 (stereo not given) | -3% | 22% | 50µM* | / | ?
Oc1cc(Cl)cc(Cl)c1Cl | -1% | 28% | 8%[0.501 µM] | 2% | -17%
CN1CCC[C@H]1c1cccnc1 | -5% | 24% | 14µM*! | 11% | ?
CC(C)(C)c1ccc(O)c(N=Cc2c(O)ccc3ccccc23)c1 | 40µM* | 30% | 8.9µM* | -4% | ?
O=C(Oc1ccccc1)N1CCC2(CCCN(Cc3nccs3)C2)CC1 | / | / | -8%[12.7 µM] | / | /
CCCCN1CCS(=O)(=O)N(Cc2ccccc2Br)CC(C(=O)OC)C1 (stereo not given) | / | 97% | / | 0% | -11%
COc1ccc(N2C(=O)NC(=O)/C(=C/c3cccc(OC(=O)c4cccs4)c3)C2=O)cc1Cl | 79µM* | 2% | 10µM* | -12% | -13%
Nc1c2c(nc3sc4c(c13)CCCC4)CCCC2 | -11% | 17% | / | -7% | -8%
CCCCNC(=O)Oc1cc(CCl)on1 | -19% | / | ? | -14% | /
CCOP(=O)(/C(C#N)=C(\C)O)c1ccccc1 (stereo not given) | -16% | 43% | ? | 11% | ?
O=C1NC(=O)C(=Cc2ccc(OCCOc3ccc([N+](=O)[O-])cc3)cc2)C(=O)N1 | 45µM* | -4% | 22µM* | 40µM* | 50µM*
Cc1ccc2c(c1)CC1(CN2C)C(=O)NC(=O)N(CCC2=CCCCC2)C1=O (stereo not given) | -31% | 32% | 10µM* | -4% | -13%
O=C(O)c1ccccc1NS(=O)(=O)c1cccc(N=Nc2c(O)[nH]c(=S)[nH]c2=O)c1 | -12% | -18% | 50µM* | 0% | -17%
CN1CCC(n2nccc2N)CC1 | -9% | 23% | 0%[12.7 µM] | / | 2%
Nn1c(COc2ccc(Cl)cc2)n[nH]c1=S | -14% | -8% | 1.8µM* | 10% | 32µM*
SMILES | BAZ2B inh | HP1b binding inh | G9a block | L3MBTL1 block | JMJD2A Tudor inh
CCn1ncc(-c2ccnc3cc(C(=O)O)nn23)c1C | 32µM* | 15% | ? | 16µM* | 25µM*
Cc1cc2oc(=O)cc(-c3ccccc3)c2c(C)c1-c1ccc(CO)cc1 | / | 33% | ? | -7% | -14%
NC(N)=NOCC[C@H](N)C(=O)O | / | / | 32µM*! | / | /
COc1ccc(CCNC(=O)c2ccc3c(c2)CCN3S(=O)(=O)c2ccc(C)cc2)cc1OC | -17% | -14% | 5µM* | / | -27%
S=C1Nc2ccccc2Sc2ccccc21 | ? | ? | 10µM* | -13% | -16%
CCC1C2CC3C4N(C)c5ccccc5[C@]45CC(C2C5O)N3C1O (stereo not given in full) | / | / | -3%[2.33 µM] | / | /
O=C1C=C2C=CC3C[C@@]2(O1)C1CCCCN31 (stereo not given in full) | / | / | -38%[2.33 µM] | / | /
CCOc1ccc(N=C2SCCCN2C)cc1 | -4% | 5% | 3.5µM* | -1% | ?
CN(C)c1ccc(C=C2C(=O)NC(=O)NC2=O)cc1 | / | 1%[57 µM] | / | / | -1%
COC(=O)C(O)(c1ccc(N(C)C(=O)c2cccs2)cc1)C(F)(F)F (stereo not given) | -8% | -1% | -7% | 3% | 22µM*
COC(=O)CSc1n[nH]c(=S)s1 | -28% | 28µM* | 7.9µM* | 5% | ?
CN(C)c1ccc(C=C2C(=O)NC(=S)NC2=O)cc1 | / | -3% | / | / | 50µM*
Cc1cc(C)cc(N2C(=O)NC(=O)/C(=C/c3cccn3-c3ccc(Cl)cc3)C2=O)c1 | -10% | 41% | 32µM* | -8% | -3%
CCC(C)(C)NC(=O)C(NS(=O)(=O)c1cccs1)c1ccccc1 (stereo not given) | 5% | 28% | -9% | / | -5%
CN1C[C@H](C(=O)NC2(C)OC3(O)[C@@H]4CCCN4C(=O)[C@H](Cc4ccccc4)N3C2=O)CC2c3cccc4[nH]cc(c34)C[C@H]21 (stereo not given in full) | / | -19% | / | / | ?
NC(=O)CNC(=O)[C@H](Cc1ccccc1)NC(=O)[C@H](CCCN=C(N)N)NC(=O)[C@@H](N)Cc1ccc(O)cc1 | / | / | 37%[59 µM] | / | /
C/C(=N\Nc1ccccc1)c1c(O)[nH]c(=O)[nH]c1=O | -6% | 38% | / | / | -6%
Cc1ccc(-n2sc3ccccc3c2=O)cc1 | 7.9µM* | ? | 1.1µM* | -2% | 7.1µM*
CN(C)c1cccc2c(C#N)ccc(N(C)C)c12 | -19% | ? | 45µM* | -18% | ?
C=C1C/C(=C\C)C(=O)O[C@@H]2CCN3CC=C(COC(=O)[C@@]1(C)O)[C@H]23 | / | / | 22%[21.5 µM] | / | /
